Among all 65,000 compounds or so, about 2,100 (3.2%) showed an effect of 50% or more. The median lay at about -52%. Shown is part of a subset that was picked to be rich in strong results.
System: Plasmodium falciparum
Experiment: Screen against P. falciparum Asexual Blood Stage (ABS), at 5uM
Type: functional, Dd2
Details: tested at 5 uM

Structure (SMILES)	INHIBITION [%]
Cn1ccc(CN2CCOCC23CCNCC3)n1	-75.7
CN(Cc1ccccc1-n1cccn1)C[C@@H]1CCCN2CCCC[C@H]12	76
Cc1ccc(CN2C[C@@H]3CN(c4ncccn4)C[C@@H]3C2)cc1	-62.8
Cc1ccc([C@]2(O)CC[C@H]3CN(Cc4cc(C)c(O)c(C)c4)C[C@H]32)nc1	74.6
CCC(C)CN1CCC(n2cc(C3CCCCC3)nn2)CC1 (stereo unspecified)	77.1
Cn1cc(C2=CCN(CCCC(=O)Nc3ccc(C#N)cc3)CC2)cn1	-69.1
COCCNc1nc2c(c(NCCc3cccs3)n1)CCNCC2	81.9
CC[C@H]1CN2CC[C@H]1C[C@@H]2CNCc1ccc(OC(F)(F)F)cc1	85.7
Cc1cccc(CN2CCCC(O)(CNCc3ncccc3C)C2=O)c1 (stereo unspecified)	82.1
COC[C@H]1CC[C@@H]2[C@@H](CCN2Cc2ccco2)O1	-128
O=S(=O)(c1ccc(Cl)cc1)N1C[C@@H]2CCN[C@@H]2C1	82
CCN(C)S(=O)(=O)NCC1CCCN(Cc2ccccc2F)C1 (stereo unspecified)	74.5
c1ccc(CN2CC[C@@H]3[C@@H](CO[C@@H]3CNc3ncccn3)C2)nc1	-169
COc1cc(CNC(C)Cn2ccnc2)cc2c1OCCO2 (stereo unspecified)	-34
CN(C)C(=O)[C@H]1C[C@H]2OCC[C@H]2N(Cc2ccccn2)C1	-13.3
CN[C@@H](C)C(=O)N(Cc1cccc(C)c1)Cc1ccccc1OC	83.6
COCC1CC2(CCN(CC3CC3)CC2)CN1Cc1ccccn1 (stereo unspecified)	42.4
Cc1ccc(CNC(C)c2cc(F)ccc2N2CCN(C)CC2)o1 (stereo unspecified)	83.7
Cc1cccnc1CN(C)CC1(O)CCCN(CC2CCCCC2)C1=O (stereo unspecified)	44.3
Cc1noc(C)c1C(=O)N1CCC2(CC1)c1nc[nH]c1CCN2C	-42.4
CC(=O)N(c1ccc(F)cc1)c1nc(CN2CCCC2C(C)C)cs1 (stereo unspecified)	90.3
COc1cccc(CC(C)NCC(=O)Nc2ccccc2C)c1 (stereo unspecified)	-75
COc1cc(CNC(C)Cn2cccn2)cc(Cl)c1OC (stereo unspecified)	-35.2
c1ccc(NC[C@@H]2CCC[C@@H]3CN(c4ncccn4)C[C@@H]32)nc1	72.9
O=C(Cc1c(F)cccc1F)N1CCN(CC(=O)N2CCCC2)CC1	-130
CC(C)(N)C(=O)N1CCCC1c1cncc(Oc2ccccc2)n1 (stereo unspecified)	78.6

Structure (SMILES)	INHIBITION [%]
COC[C@H]1CC[C@@H]2[C@@H](CCN2Cc2ccccn2)O1	-7.67
O=C(CN1C[C@@H]2CC[C@H]1CN(Cc1ccccn1)C2)Nc1ccccc1	83.6
COCCNC(=O)[C@@]12CCO[C@@H]1CCN(Cc1ccncc1)C2	-51.1
CC(C)NC(=O)[C@H]1C[C@H]2NCCO[C@@H]2C1	-33.9
CN1CCN(C[C@H]2CN3CC[C@H]2C[C@@H]3CNC(=O)c2ccco2)CC1	-59.7
CC[C@H]1CN2CC[C@H]1C[C@@H]2CNCc1ccc(N(C)C)cc1	62.8
CN(Cc1ccco1)C[C@H]1OC[C@@H]2CCN(Cc3ccccn3)C[C@@H]21	71.1
O=C(N[C@@H]1CN[C@@H]2CCCO[C@@H]21)c1cscn1	14
Brc1ccc(CN2CCC(NCc3ncc[nH]3)CC2)cc1	83.5
c1cncc(O[C@H]2CC[C@H]3[C@H]2OCCN3C2CCCC2)c1	-36.8
Cc1cc(C)c2cc(CNCc3ccco3)c3nn(C)c(=O)n3c2c1	75.5
CCS(=O)(=O)N1CCc2c(COC)cncc2C1	-61.4
CN(C)CCN(C)C(=O)Cc1ccc2c(c1)OCCO2	-12.9
CC(C)NC(=O)C1(Cc2ccccc2-c2ccccc2)CCCNC1 (stereo unspecified)	76.7
COCCc1ncc(CN2CCCC(C(=O)c3ccccc3)C2)cn1 (stereo unspecified)	-145
CCC(CN1CCOCC1)n1cncc1-c1ccc2c(c1)CCN2CC (stereo unspecified)	94.5
Nc1ncccc1CN1C[C@H]2CC[C@@H](C1)N(CC1CC1)C2=O	-61.3
Cn1cc(CN2C[C@@H]3[C@@H](C2)OCC(=O)N3Cc2ccncc2)cn1	-72.9
CNC(=O)C1CCC2(CCNCC2)C1 (stereo unspecified)	-92
Cc1nc(CN(C)C)cc(N2CCCC(COc3ccc(F)cc3)C2)n1 (stereo unspecified)	86.4
CCC1CCCCN1CCc1ccncc1 (stereo unspecified)	-81.4
Cc1noc(C)c1CN1CC[C@H]2C[C@H](c3nccs3)O[C@@H]2C1	-8.14
Cc1cc(CC(C)NC2CCSCC2)[nH]n1 (stereo unspecified)	-36.2
Cn1cc(CN2C[C@H]3CCC[C@@]3(COc3cccnc3)C2)cn1	17.2
CCn1ccnc1CN(C)C1CCCN(CCCc2ccccc2)C1 (stereo unspecified)	86.8

Source: ChEMBL document CHEMBL4513216, “Probing the Open Global Health Chemical Diversity Library for Multistage-Active Starting Points for Next-Generation Antimalarials” (ACS Infect Dis, 2020)
